Measured values from PubChem BioAssay AID2013 (Sanford-Burnham Center for Chemical Genomics, 2009).
In all, about 290,000 compounds went through this assay and about 370 (0.13%) were called active. For the sample, actives were picked, then their nearest neighbours and some compounds at random. Measured potencies and affinities stand elsewhere. Values without a mark were called inactive.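 The calls were made as follows: active = spots per cell inhibited over 60%, with over 100 cells counted and total cytoplasm intensity under 500,000; inconclusive = wells with under 100 cells, flagged as likely toxic; inactive = the rest.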

Molecular target: G-protein coupled receptor 55 (Homo sapiens) (UniProt Q9Y2T6)
Sequence (Q9Y2T6 whole entry, looked up): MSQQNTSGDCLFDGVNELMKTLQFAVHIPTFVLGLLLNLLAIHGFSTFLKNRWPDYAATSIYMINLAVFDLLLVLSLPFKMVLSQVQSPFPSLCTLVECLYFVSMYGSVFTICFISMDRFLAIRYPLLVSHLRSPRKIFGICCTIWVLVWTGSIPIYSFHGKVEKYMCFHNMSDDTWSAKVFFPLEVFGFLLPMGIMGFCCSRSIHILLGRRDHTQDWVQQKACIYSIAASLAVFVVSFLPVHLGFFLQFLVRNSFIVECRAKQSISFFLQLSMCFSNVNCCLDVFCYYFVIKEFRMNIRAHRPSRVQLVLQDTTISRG
Test: inhibition of LPI-stimulated GPR55 beta-arrestin translocation – imaging, U2OS, beta-arrestin-GFP, LPI agonist, primary screen (AID 2013);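 also: U2OS cells stably carrying GPR55 and arrestin-GFP stimulated by 5 µM LPI near EC80; imaged beta-arrestin-GFP aggregate spots per cell after agonist stimulation; plate controls were LPI-stimulated DMSO wells for no effect and DMSO wells without LPI for full effect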
Settings: LPI antagonism, at 10 µM, hits give high values

| SMILES | inhibition |
| --- | --- |
| COc1ccc(-c2cn[nH]c2-c2ccc(OCC(=O)NN)cc2O)cc1OC | -2.6% |
| Cc1ccc(OCCN2CCN(CC(O)Cn3c4ccccc4c4ccccc43)CC2)cc1 (centres undefined) | 72.6% (active) |
| COc1cccc(NC(=O)CN(C)CC(=O)Nc2cccc(C(F)(F)F)c2)c1 | -8.3% |
| CC(C)N=C(NS(=O)(=O)c1ccccc1)C(Cl)(Cl)Cl | 52.5% |
| COc1ccc(Oc2c(-c3ccc(O)cc3O)n[nH]c2C)cc1 | 11% |
| CN=C1CC(C)(C)CC(=O)/C1=C(/O)CCC(=O)NC | 11.2% |
| CCCCCn1c(C(Cc2ccccc2)NC(=O)COC)nc2ccccc21 (centres undefined) | 25.9% |
| N=c1c(C(=O)NCc2ccco2)cc2c(=O)n3ccccc3nc2n1C1CCCC1 | 7.5% |
| CN(C)S(=O)(=O)N1CCN(C(=O)c2cccc(Br)c2)CC1 | 1.7% |
| Cc1ccc(OCC(=O)N2c3ccccc3NC(=O)C2(C)C)c([N+](=O)[O-])n1 | 6.9% |
| COc1ccc(C(=O)NC(=S)Nc2ccccc2N2CCOCC2)cc1Br | 0.4% |
| CC1=C(C(=O)OCc2ccccc2)C(c2ccc3ccccc3c2)NC(=O)N1CCCC(=O)O (centres undefined) | 1.7% |
| O=C(O)c1ccc(NC(=S)NC(=O)c2cccc(COc3ccccc3)c2)cc1 | -20.3% |
| N=c1n(CC(=O)c2ccc([N+](=O)[O-])cc2)c2ccccc2n1Cc1ccccc1Cl | 8.7% |
| CCOCCOC(=O)C1=C(C)NC(=O)NC1c1cc2c(cc1Br)OCO2 (centres undefined) | 5.8% |
| C=CCn1c(SCC(=O)NC(=O)c2cccn2C)nc2ccccc2c1=O | 4.4% |
| O=C(/C=C/c1cccc(Br)c1)NCC1CCCCC1 | -3.3% |
| CCS(=O)(=O)c1ccc(-c2csc(-c3ccccc3)n2)c(Cl)c1Cl | 31.4% |
| O=C1CC(C(=O)O)(c2ccccc2)c2cccc(F)c21 (centres undefined) | -1.7% |
| Cc1cc(C2(c3ccc(O)c(C)c3)C(=O)Nc3ccccc32)ccc1O | 5% |

| SMILES | inhibition |
| --- | --- |
| CC(=O)Nc1ccccc1Oc1ccccc1 | -4.1% |
| COc1ccc(S(=O)(=O)N2CCCCCC2)cc1N(C)S(=O)(=O)c1ccc(Cl)cc1 | 18.7% |
| O=C(NCc1ccc2c(c1)OCO2)c1nc(Cn2cc([N+](=O)[O-])cn2)no1 | -20% |
| O=C(NCC1CC1)Nc1ccc(Cl)cc1 | 10.7% |
| Cc1ccc(N2C(=O)CSC23C(=O)Nc2ccccc23)cc1 (centres undefined) | 17.5% |
| Cc1oc(-c2cccc(Cl)c2)nc1CS(=O)(=O)CC(=O)NCCN1CCOCC1 | -0.5% |
| COc1ccc(N2C(=O)CCC2=O)c(OC)c1 | 1.4% |
| CN(C)S(=O)(=O)NCCNC(=O)c1cc(OCC(F)(F)F)ccc1OCC(F)(F)F | -3.8% |
| CN(C)c1nccc(N(Cc2ccccc2)Cc2ccccc2)c1C#N | 49.1% |
| N=c1n(CC(=O)c2ccc([N+](=O)[O-])cc2)c2ccccc2n1Cc1ccccc1 | 64.5% (active) |
| COc1cc(C2=NOC(C(=O)Nc3cc(C)on3)C2)cc(OC)c1OC (centres undefined) | 0.6% |
| COc1ccc(C(=O)N[C@H](C(=O)NCC2CCCCC2)C(C)C)cc1 | 6.5% |
| CSc1nc(Cl)c(C#N)c(-c2ccc(C)cc2)n1 | 68.5% (active) |
| O=C(NC(NC(=S)Nc1ccccc1C(=O)O)C(Cl)(Cl)Cl)c1ccco1 (centres undefined) | 15.9% |
| COc1ccc(-n2ncc3c(=O)n(CC(=O)Nc4ccc5c(c4)OCCO5)cnc32)cc1 | 0.6% |
| C[N+]1=C(/C=C/Nc2ccccc2Cl)C(C)(C)c2ccccc21 | 0.9% |
| CCOC(=O)C1=C(C)NC(C)=C(C(=O)OC)C1c1cccc(Cl)c1Cl (centres undefined) | 85.2% (active) |
| Cc1cc(C)nc(NNC(=O)NC2CCCCC2)n1 | -10.6% |
| Cc1cc(C)n2nc(-c3ccccc3)c(-c3ccccc3)c2n1 | 7.9% |
| FC(F)(F)COc1ccc(-n2ccnc2)nn1 | -3.5% |

| SMILES | inhibition |
| --- | --- |
| CC1CCCN(C(=O)Cn2nnc(-c3ccccc3F)n2)C1 (centres undefined) | 4.4% |
| c1ccc(CN2CCC(Nc3nc(-c4ccccc4)nc4ccccc34)CC2)cc1 | 31% |
| Cc1cc(N)n2nc(C)c(-c3ccccc3)c2n1 | -2.4% |
| O=C(Nc1ccccc1Cl)Nc1ccccc1Cl | 1.2% |
| CC(Sc1nnc(-c2ccc(OC(F)F)cc2)o1)C(=O)NCC1CCCO1 (centres undefined) | 17.5% |
| COc1cc(/C=C(\C#N)C(=O)NC2CCCCC2C)ccc1OS(=O)(=O)c1ccc(C)cc1 (centres undefined) | 28.8% |
| CCN(CC1COc2ccccc2O1)C(=S)NCCCN(C)C (centres undefined) | 5.9% |
| CN(CC(=O)Nc1cccc(F)c1)C(=O)c1cc(S(=O)(=O)N(C)C)ccc1N1CCCC1 | 13.5% |
| O=C(NCC(=O)N1CCC2(CC1)NCCc1[nH]cnc12)c1ccc2ccccc2c1 | 15.2% |
| O=S(=O)(c1ccc(Br)cc1)c1nc(-c2ccco2)oc1NCC1CCCO1 (centres undefined) | -16.8% |
| C/C(=C\c1ccccc1)C(=O)NCCCn1ccnc1 | 9.4% |
| COc1ccc(C2c3sc(=O)[nH]c3SC3C4CCC(C4)C23)cc1OC (centres undefined) | 4.6% |
| O=C(COc1ccc(Br)cc1)NC(=S)Nc1ccccc1N1CCOCC1 | 0.7% |
| Cc1ccc(C(C)C)c(OCC(=O)Nc2cccc(S(=O)(=O)NC3=NCCCCC3)c2)c1 | -2.2% |
| O=C(CSc1nc2ccccc2c(=O)[nH]1)N1CCN(S(=O)(=O)c2ccccc2)CC1 | 2.8% |
| Cc1cccc(C2(c3cccc(C)c3)OC(=O)c3ccccc32)c1 | 10.5% |
| CCn1ncc(C(=O)Nc2cccc(Cl)c2)c1C | 3.9% |
| CC1Cn2c(nc(=O)c3c2NCN(CCc2ccccc2)C3)S1 (centres undefined) | 3.9% |
| CC1=CC(c2ccc(Cl)cc2)n2nc(NC(=O)c3ccccc3)nc2N1 (centres undefined) | 5.1% |
